Assays:
Assay in all cases: DAPPL (digital affinity profiling via proximity ligation, sequencing); 10 mM Tris-HCl pH 7.5, 50 mM NaCl, 1 mM DTT, 4% glycerol, room temperature, 30 min; GST-TFs on glutathione beads, 16-mer random dsDNA library, 0.1% formaldehyde crosslink after washing; high values mean tight binding
Conditions in all cases: protein: recombinant; tags: N-terminal GST; dsDNA, one strand shown
ELK1 = target: T1, ELK1 (Homo sapiens, UniProt P19419 1-428)
T1 sequence: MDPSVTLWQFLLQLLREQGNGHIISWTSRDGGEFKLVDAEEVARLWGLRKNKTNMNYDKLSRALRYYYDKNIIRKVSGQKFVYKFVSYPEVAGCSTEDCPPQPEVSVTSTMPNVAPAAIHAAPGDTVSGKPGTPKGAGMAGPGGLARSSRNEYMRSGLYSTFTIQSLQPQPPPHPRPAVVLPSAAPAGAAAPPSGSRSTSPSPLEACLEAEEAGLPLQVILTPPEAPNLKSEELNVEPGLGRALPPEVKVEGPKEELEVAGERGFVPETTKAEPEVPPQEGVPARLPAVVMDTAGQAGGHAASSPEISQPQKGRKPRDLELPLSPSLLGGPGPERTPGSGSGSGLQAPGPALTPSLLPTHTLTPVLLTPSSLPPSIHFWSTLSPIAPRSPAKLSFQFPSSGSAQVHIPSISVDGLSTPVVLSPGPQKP
How it was run: (§1)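 Pools were built from human transcription factors expressed in yeast as GST fusions, captured on glutathione beads and DNA-barcoded, along with a tag-only sample. Incubation with 200 nmole of a 16-mer random double-stranded DNA library lasted 30 min at room temperature in Tris/NaCl/DTT/glycerol buffer, and was followed by washing, 0.1% formaldehyde crosslinking, proximity ligation, PCR amplification and Illumina NextSeq500 sequencing. Binding signal is the quotient of each hexamer's read frequency for a factor and its frequency for the tag-only sample.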

GABPA = target: T2, GABPA (Homo sapiens, UniProt Q06546 1-454)
T2 sequence: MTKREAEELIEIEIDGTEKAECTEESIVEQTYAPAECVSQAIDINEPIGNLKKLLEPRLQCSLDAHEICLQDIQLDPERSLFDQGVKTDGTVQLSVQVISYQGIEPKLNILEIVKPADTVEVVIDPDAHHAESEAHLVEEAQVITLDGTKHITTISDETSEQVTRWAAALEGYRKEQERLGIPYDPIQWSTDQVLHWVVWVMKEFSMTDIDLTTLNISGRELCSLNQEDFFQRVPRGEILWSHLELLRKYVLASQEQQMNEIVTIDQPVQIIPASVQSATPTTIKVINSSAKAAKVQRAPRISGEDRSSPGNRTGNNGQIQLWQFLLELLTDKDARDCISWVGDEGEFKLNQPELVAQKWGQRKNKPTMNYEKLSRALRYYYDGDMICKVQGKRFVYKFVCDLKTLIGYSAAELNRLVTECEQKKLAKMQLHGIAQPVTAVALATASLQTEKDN
How it was run: as §1

ERG = target: T3, ERG (Homo sapiens, UniProt P11308 1-479)
T3 sequence: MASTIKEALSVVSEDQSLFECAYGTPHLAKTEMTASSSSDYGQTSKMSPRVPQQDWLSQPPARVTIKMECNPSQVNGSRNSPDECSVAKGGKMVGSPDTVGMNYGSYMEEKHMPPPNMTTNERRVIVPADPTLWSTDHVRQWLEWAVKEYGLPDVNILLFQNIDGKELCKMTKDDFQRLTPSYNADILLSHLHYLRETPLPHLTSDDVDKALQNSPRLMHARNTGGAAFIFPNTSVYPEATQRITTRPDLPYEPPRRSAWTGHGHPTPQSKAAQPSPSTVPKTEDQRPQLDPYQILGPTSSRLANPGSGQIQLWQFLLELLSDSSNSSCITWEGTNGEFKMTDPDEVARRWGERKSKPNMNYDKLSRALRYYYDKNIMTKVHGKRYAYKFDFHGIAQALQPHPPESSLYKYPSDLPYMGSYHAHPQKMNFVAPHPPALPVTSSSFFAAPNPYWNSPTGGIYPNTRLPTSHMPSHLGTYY
How it was run: as §1

ELF1 = ELF1 (Homo sapiens, UniProt P32519 1-619)
ELF1, sequence (P32519 whole entry): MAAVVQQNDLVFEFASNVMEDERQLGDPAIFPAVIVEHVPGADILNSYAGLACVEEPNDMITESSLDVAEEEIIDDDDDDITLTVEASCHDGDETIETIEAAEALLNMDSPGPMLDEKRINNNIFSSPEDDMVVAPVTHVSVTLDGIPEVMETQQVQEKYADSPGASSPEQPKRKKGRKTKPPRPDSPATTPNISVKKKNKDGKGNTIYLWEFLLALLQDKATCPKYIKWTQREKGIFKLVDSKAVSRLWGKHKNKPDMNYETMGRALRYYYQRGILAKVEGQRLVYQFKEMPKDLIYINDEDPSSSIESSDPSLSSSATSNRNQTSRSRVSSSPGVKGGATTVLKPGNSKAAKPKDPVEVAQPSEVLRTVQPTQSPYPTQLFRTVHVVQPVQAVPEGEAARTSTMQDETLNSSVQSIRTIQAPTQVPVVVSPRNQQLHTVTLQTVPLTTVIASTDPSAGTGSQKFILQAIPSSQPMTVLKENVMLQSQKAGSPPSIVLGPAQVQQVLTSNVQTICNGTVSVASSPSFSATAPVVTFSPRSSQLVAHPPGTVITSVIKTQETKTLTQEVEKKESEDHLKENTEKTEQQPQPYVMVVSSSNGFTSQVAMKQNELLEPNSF
How it was run: as §1

EHF = target: T4, EHF (Homo sapiens, UniProt Q9NZC4 1-300)
T4 sequence: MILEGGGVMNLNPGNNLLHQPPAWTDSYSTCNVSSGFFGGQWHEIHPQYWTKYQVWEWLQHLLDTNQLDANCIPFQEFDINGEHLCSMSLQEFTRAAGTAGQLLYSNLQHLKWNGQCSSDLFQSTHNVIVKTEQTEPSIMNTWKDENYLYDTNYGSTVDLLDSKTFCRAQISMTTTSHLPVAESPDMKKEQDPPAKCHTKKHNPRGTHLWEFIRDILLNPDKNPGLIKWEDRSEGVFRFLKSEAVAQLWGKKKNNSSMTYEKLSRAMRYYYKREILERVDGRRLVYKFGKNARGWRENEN
How it was run: as §1

SPI1 = SPI1 (Homo sapiens, UniProt P17947 1-270)
How it was run: as §1

SPIB = SPIB (Homo sapiens, UniProt Q01892 1-262)
SPIB, sequence (Q01892 whole entry): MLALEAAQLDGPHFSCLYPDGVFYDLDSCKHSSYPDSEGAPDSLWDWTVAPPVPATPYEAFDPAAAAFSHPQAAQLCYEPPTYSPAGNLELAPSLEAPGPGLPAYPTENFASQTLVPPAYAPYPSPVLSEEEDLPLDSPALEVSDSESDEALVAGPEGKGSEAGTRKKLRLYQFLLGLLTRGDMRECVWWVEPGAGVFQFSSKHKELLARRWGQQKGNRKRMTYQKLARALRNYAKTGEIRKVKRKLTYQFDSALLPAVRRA
How it was run: as §1

FEV = target: T5, FEV (Homo sapiens, UniProt Q99581 1-238)
T5 sequence: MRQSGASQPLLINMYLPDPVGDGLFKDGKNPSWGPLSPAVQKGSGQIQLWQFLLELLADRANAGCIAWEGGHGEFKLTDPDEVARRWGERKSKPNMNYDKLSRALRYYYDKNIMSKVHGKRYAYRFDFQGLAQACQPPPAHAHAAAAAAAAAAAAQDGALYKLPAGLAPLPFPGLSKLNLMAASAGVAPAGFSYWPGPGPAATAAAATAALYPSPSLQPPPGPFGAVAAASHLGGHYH
How it was run: as §1

ETV5 = ETV5 (Homo sapiens, UniProt P41161 1-510)
ETV5, sequence (P41161 whole entry): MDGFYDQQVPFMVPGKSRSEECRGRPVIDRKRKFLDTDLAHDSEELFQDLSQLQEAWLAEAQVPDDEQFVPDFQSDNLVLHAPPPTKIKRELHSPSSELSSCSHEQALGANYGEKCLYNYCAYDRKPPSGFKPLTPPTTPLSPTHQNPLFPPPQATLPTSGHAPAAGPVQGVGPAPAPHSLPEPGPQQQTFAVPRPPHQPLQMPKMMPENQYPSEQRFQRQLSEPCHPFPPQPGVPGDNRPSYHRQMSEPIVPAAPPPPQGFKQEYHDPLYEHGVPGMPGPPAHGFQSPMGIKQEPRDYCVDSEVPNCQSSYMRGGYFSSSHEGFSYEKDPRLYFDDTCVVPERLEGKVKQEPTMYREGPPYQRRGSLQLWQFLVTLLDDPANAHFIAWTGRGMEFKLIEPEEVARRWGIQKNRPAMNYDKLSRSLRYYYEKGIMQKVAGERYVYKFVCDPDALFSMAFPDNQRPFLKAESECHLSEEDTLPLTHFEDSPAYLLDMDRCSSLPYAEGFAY
How it was run: as §1

ELF4 = ELF4 (Homo sapiens, UniProt Q99607 1-663)
ELF4, sequence (Q99607 whole entry): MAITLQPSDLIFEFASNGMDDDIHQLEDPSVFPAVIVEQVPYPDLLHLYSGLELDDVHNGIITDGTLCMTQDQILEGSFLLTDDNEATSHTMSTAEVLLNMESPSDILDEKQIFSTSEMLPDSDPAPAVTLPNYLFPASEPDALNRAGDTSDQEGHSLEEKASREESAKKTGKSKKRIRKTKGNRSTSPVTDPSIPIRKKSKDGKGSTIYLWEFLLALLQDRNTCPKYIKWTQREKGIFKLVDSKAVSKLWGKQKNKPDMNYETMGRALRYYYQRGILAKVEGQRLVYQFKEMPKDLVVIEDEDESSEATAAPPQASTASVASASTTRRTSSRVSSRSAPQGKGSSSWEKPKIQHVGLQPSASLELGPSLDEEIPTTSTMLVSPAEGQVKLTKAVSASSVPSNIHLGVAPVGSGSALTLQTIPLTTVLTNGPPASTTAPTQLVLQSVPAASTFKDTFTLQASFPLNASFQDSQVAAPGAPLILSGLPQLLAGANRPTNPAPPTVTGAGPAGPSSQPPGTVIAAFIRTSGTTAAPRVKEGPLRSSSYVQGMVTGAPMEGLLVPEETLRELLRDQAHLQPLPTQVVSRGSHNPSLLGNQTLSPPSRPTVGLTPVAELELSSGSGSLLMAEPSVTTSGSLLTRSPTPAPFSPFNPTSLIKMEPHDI
How it was run: as §1

With ATAATG the binding signal (ELK1) was 1.1 fold enrichment (6-mer frequency, TF over GST control), the binding signal (GABPA) was 1.06 fold enrichment (6-mer frequency, TF over GST control) and the binding signal (ERG) was 1.03 fold enrichment (6-mer frequency, TF over GST control). The binding signal (ELF1) was 1.11 fold enrichment (6-mer frequency, TF over GST control), the binding signal (EHF) was 1.14 fold enrichment (6-mer frequency, TF over GST control) and the binding signal (SPI1) was 1.07 fold enrichment (6-mer frequency, TF over GST control). For the same sequence, the binding signal (SPIB) was 1.19 fold enrichment (6-mer frequency, TF over GST control), the binding signal (FEV) was 1.08 fold enrichment (6-mer frequency, TF over GST control) and the binding signal (ETV5) was 1.09 fold enrichment (6-mer frequency, TF over GST control). For the same sequence, the binding signal (ELF4) was 1.06 fold enrichment (6-mer frequency, TF over GST control).

— article PMC7862700, “An all-to-all approach to the identification of sequence-specific readers for epigenetic DNA modifications on cytosine”
